Rows were chosen to be rich in hits. Some 10% of all compounds tested hit in one or more screens of this group.
HP1b chromo inh = blocks HP1-beta chromodomain binding to methylated histone tails | 0.56% of 390,000 active | Potency, µM (doses to about 114 µM), for inactives: at the highest dose activity change, negative = inhibition, actives largely listed as inhibitors | AlphaScreen HP1-beta / biotin-H3K9me3 peptide binding | AID 540317; further: nearly all actives have a fitted effect of over 70% in size
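AlphaScreen: HP1-beta (50 nM) preformed 30 min with biotin-H3(1-18)K9me3 peptide (50 nM) in PBS pH 7.4, 0.01% Tween-20. Compound added for 30 min at RT, then streptavidin donor/nickel chelate acceptor beads (10 ug/mL) for 30 min.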
JMJD2A Tudor = inhibitors of human JMJD2A Tudor domain; O75164; 4.4% of 390,000 active; AlphaScreen JMJD2A-Tudor / H3K4me3 peptide binding; Potency, µM (doses to about 114 µM), for the others: at the highest dose activity change, negative = inhibition, actives largely listed as inhibitors; further: on the % scale 0 is the no-effect control and ±100 the full control effect; nearly all actives have a fitted effect of over 50% in size
GLS inhibitor = glutaminase GLS (human) inhibition | O94925 | GLS enzymatic activity, qHTS titration | Potency, µM (series often up to 45.5 µM), inactives show at the top dose activity change, negative = inhibition, usual class: inhibitors | 0.21% of 410,000 active | AID 624170; further: on the % scale 0 is the no-effect control and ±100 the full control effect
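Two-point fluorescence kinetic (t0, 30 min RT) for hKGA; glutamate detected via glutamate oxidase–HRP–Amplex Red. Substrate: 1 mM L-glutamine solution; buffer 45 mM KH2PO4, pH 8.2.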
G9a inh = blocks human histone lysine methyltransferase G9a | Q96KQ7 | G9a H3K9 monomethylation, AlphaScreen, 2 h | 8.8% of 350,000 active | AID 504332 | Potency, µM (top dose mostly 102 µM), for inactives: at the highest dose activity, negative = inhibition, hits mostly inhibitors; further: on the % scale 0 is the no-effect control and ±100 the full control effect; nearly all actives have a fitted effect of over 75% in size
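Quantitative HTS format: methyltransferase activity on a biotin-tagged H3K9 peptide is measured by AlphaScreen, using a rabbit anti-monomethyl-H3K9 antibody with streptavidin donor and anti-IgG acceptor beads. Final levels are 20 nM enzyme, 500 nM peptide, 20 uM SAM; 2 h RT.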
L3MBTL1 inh = blocks human L3MBTL1 | AID 485360 | Q9Y468 | 0.66% of 230,000 active | AlphaScreen L3MBTL1–H3K9me1 peptide binding | Potency, µM (series often up to 57.1 µM), inactives show at the highest dose activity, negative = inhibition, actives largely listed as inhibitors; further: on the % scale 0 is the no-effect control and ±100 the full control effect; nearly all actives have a fitted effect of over 60% in size
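AlphaScreen assay: L3MBTL1 (50 nM final) was preincubated 30 min at room temperature with biotinylated H3(1-15)K9me1 peptide (75 nM final), then 30 min with library compounds; streptavidin donor and nickel chelate acceptor beads (10 ug/mL final) added, 30 min dark.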
BAZ2B inh = blocks human BAZ2B | 4.4% of 360,000 active | Potency, µM (highest dose often 114 µM), inactives show at the top dose activity change, negative = inhibition, most hits filed as inhibitors | Q9UIF8 | AlphaScreen BAZ2B-H3K14Ac peptide displacement; further: on the % scale 0 is the no-effect control and ±100 the full control effect; nearly all actives have a fitted effect of over 60% in size
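Inhibition is scored as reduced AlphaScreen emission. The BAZ2B/b-H3(5-23)K14Ac complex (50 nM each) in PBS pH 7.4, 0.01% Tween-20 meets compound (up to 110 uM) for 30 min at RT before bead addition.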
Starred values were filed as active, the others as inactive; ? = inconclusive; nt = not tested or not shown; ! = not active in a repeat; [ ] = remark or other dose. The call rests on the fitted dose curve; in most records, active means well fitted curve in the direction sought with a large enough effect; inconclusive means small, poorly fitted or top-dose-only effect, or another doubt; inactive means no such curve, though single readings can be large; an effect the other way counts as inactive or inconclusive. Potency means the concentration at half of the fitted maximal effect.

SMILES	HP1b chromo inh	JMJD2A Tudor	GLS inhibitor	G9a inh	L3MBTL1 inh	BAZ2B inh
Cc1occc1-c1nnc(SCC(=O)NCC2CCCO2)n1C (stereo not given)	-6%	56µM*	13%	-10%[59 µM]	7%	-3%
COc1ccccc1CNC(=O)c1ccc(N2Cc3cccc(OC)c3Oc3ncccc32)s1	4%	-19%	-7%	-1%[59 µM]	nt	-2%
CCOc1cccc2sc(N(CCN(C)C)C(=O)c3ccc4ccccc4c3)nc12	-16%	?	1%	50µM*	nt	?
COC(=O)c1sccc1S(=O)(=O)Nc1ccc(N2CCCCC2)cc1	?	?	1%	nt	nt	35µM*
Cc1occc1C(=O)Nc1c(F)c(F)c(F)c(F)c1F	-21%	1%[11.4 µM]	-3%	14µM*	nt	18%
CC(C)Oc1ccc(C(=O)Nc2ccccc2N2CCCC2)cc1	?	-5%[11.4 µM]	22%	45µM*	nt	?
O=c1c(C(c2ccc(O)cc2)c2c(O)nc3n(c2=O)CCCS3)c(O)nc2n1CCCS2	20%	?	22%	?	0%	-39%
CCOc1ccc(-c2cc(-c3nc(-c4ccc(C)cc4)no3)[nH]n2)cc1	32%	-19%	3%	12%[59 µM]	nt	2%
CN1CCN(S(=O)(=O)c2ccc(N(C)Cc3ccc(C(F)(F)F)cc3)c([N+](=O)[O-])c2)CC1	?	25µM*	3%	-13%[12.7 µM]	-23%	40µM*
O=C(Nc1cc(S(=O)(=O)N2CCOCC2)ccc1O)c1ccc(NS(=O)(=O)c2ccc(Cl)s2)cc1	-19%	-19%	21%	?	7%	-9%
COc1cc2c(cc1OC)CN(C(=O)c1cccc([N+](=O)[O-])c1)CC2	-9%	50µM*	?	19%[12.7 µM]	2%	-11%
CCn1c(SCC(=O)NNC(=S)Nc2ccccc2)nnc1-c1ccc(Cl)cc1	34%	-10%	11%	20µM*	4%	1%
COc1ccccc1CCNC(=O)C(C)Sc1nc(-c2ccccc2)cc(C(F)(F)F)n1 (stereo not given)	36%	-12%	1%	7%[59 µM]	nt	-2%
O=S(=O)(NCc1ccc(Cl)cc1)c1ccc2[nH]c3c(c2c1)CCCC3	-19%	?	8%	-2%[59 µM]	nt	11%
COc1cc(C2C(C#N)=C(N)Oc3cc(N)ccc32)cc(OC)c1OC (stereo not given)	17%	-26%	29%	?	-14%	-2%
COc1cc(/C=N/N2CCN(Cc3ccc(Cl)cc3)CC2)ccc1OC(C)=O	?	45µM*	0%	nt	-22%	56µM*
COc1ccccc1C(=O)NCc1ccco1	23%	-16%	-5%	nt	-6%	-11%
O=C(NCc1n[nH]c(=S)n1-c1ccccc1)c1cccs1	7%	16µM*	4%	22µM*	-1%	-19%
CCCOc1cccc(-c2cc(-c3n[nH]c(=S)n3CC)c3ccccc3n2)c1	-29%	?	10%	-1%[0.0925 µM]	-5%	?
N#Cc1ccc(NC(=O)COC(=O)CCc2nc3ccccc3c(=O)[nH]2)cc1	20%	0%	-10%	50µM*	7%	3%
Cc1cccc(C)c1NC(=O)N1C(C(=O)O)CSC1C(=O)O (stereo not given)	-6%	18µM*	0%	?	20%	?
CC(C)(C)CC(=O)NC1CC(=O)N(c2ccc3c(c2)OCCO3)C1 (stereo not given)	-5%	-18%	0%	9%[59 µM]	nt	-13%
COc1ccc(C(=O)NCCSc2c(C)[nH]c3ccccc23)cc1	16%	-33%	1%	-49%[59 µM]	nt	71µM*
Cc1ccccc1C1c2[nH]c3ccccc3c2CCN1Cc1cccn1-c1ncccn1 (stereo not given)	-11%	?	-7%	50µM*	?	25µM*
CCOC(=O)C1=C(C)N=c2s/c(=C/c3ccccc3)c(=O)n2C1c1ccc(OC)c(OC)c1 (stereo not given)	20%	-2%	-10%	-2%[59 µM]	4%	9%
SMILES	HP1b chromo inh	JMJD2A Tudor	GLS inhibitor	G9a inh	L3MBTL1 inh	BAZ2B inh
O=C(NCc1cccs1)c1ccc2c(c1)N(Cc1ccccc1Cl)C(=O)c1ccccc1S2	25%	1%	2%	-33%[59 µM]	nt	2%
O=C(C1CCN(C2CC(=O)N(c3cccc(Cl)c3)C2=O)CC1)N1CCCCCC1 (stereo not given)	40%	-15%	2%	10µM*	23%[11.4 µM]	3%
CCOC(=O)c1cnc2nc(N3CCOCC3)nn2c1N	20%	-13%	-1%	1%	-15%	-2%
CCOCCN1CCN(C(=O)CN2CCCC2=O)CC1	8%	?	2%	7.9µM*	5%	89µM*
Cc1cccc(C(=O)NCC(=O)OCc2cc(=O)n3nc(C)sc3n2)c1	28%	-14%	-4%	8%[59 µM]	nt	-11%
O=C1/C(=C/c2ccco2)SC(=S)N1CCC(=O)N1CCCCC1CCO (stereo not given)	37%	-5%	-29%	45µM*	nt	50µM*
COc1cccc(CNCCNC(=O)c2ccco2)c1OC	-18%	?	-4%	11µM*	nt	50µM*
Cc1ccc(C(=O)OCC(=O)c2ccc(S(=O)(=O)N3CCCCC3)cc2)o1	-11%	?	15%	50µM*	-10%	-18%
Cc1ccc(N2C(=O)C3C4C=CC(CNC(=S)N5CCN(c6ccccc6)CC5)(O4)C3C2=O)cc1 (stereo not given)	?	?	4%	2.2µM*	nt	nt
Clc1ccc(OCCCCCN2CCCC2)c(Br)c1	?	2µM*	2%	?	-10%	79µM*
COc1ccc(OCC(=O)Nc2cc(-c3nc4ccccc4o3)ccc2Cl)cc1	43%	-10%	-4%	3%[59 µM]	nt	-18%
NC(=S)C1COc2ccccc2O1 (stereo not given)	-7%	2%	-14%	45µM*	-1%	-9%
COc1ccc(CCC(=O)NCc2nc3cccnc3n2Cc2cccc(OC)c2)cc1	14%[57 µM]	-7%	4%	9%[59 µM]	nt	-3%
Cc1ccc(C)c(S(=O)(=O)c2nnn3c2nc(Nc2ccc(F)c(Cl)c2)c2sccc23)c1	44%	-16%	-9%	0%[59 µM]	nt	-9%
CS(=O)(=O)c1ncc(Cl)c(C(=O)Nc2ccc(N3CCOCC3)cc2)n1	6%	-7%	-24%	?	-17%	?
COc1cc2c(c(OC)c1OC)-c1c(cc3c(c1OC)OCO3)CC(C)C(C)(O)C2 (stereo not given)	nt	nt	-6%	nt	nt	nt
CCOC(=O)/C(C#N)=C1/C(=O)N(Cc2ccccc2)c2ccccc21	14µM*	25µM*	?	25µM*	nt	25µM*
COc1ccc(C2C=C(c3ccccc3)Nc3nc(NC(=O)/C=C/c4ccccc4)nn32)cc1 (stereo not given)	49%	2%	5%	-35%[59 µM]	nt	4%
c1ccc(-c2cnc(-c3ccccc3)nc2)cc1	32%	-10%	-1%	?	nt	-5%

Screens deposited in PubChem BioAssay by National Center for Advancing Translational Sciences (NCATS).
